# From PubChem BioAssay
# NPR1 antag = Natriuretic polypeptide receptor (hNpr1) antagonism - Primary qHTS | Atrial natriuretic peptide receptor 1 (Homo sapiens), P16066 | HEK293 hNpr1 GloSensor cGMP, ANP-stimulated luminescence | Potency, µM (highest dose often 46.3 µM), inactives show at the top dose activity change, negative = inhibition, actives largely listed as inhibitors | 1.6% of 76,000 active | AID 1347048, 2019; calls by dose curve; further: nearly all actives have a fitted effect of over 60% in size
#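 Compound pre-incubated 30 min at room temperature on GloSensor-loaded HEK293 cells stably carrying hNpr1 and the pGS-40F cGMP biosensor. Stimulation uses hNppA at 0.1 nM final; luminescence is taken at baseline and 20 min post-agonist.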
# FLuc inh = Firefly luciferase inhibition profiling of diverse chemical library using quantitative high-throughput screening. AID 1347043, 2019. 2.5% of 76,000 active. purified P. pyralis luciferase, luminescence, biochemical. Potency, µM (highest dose often 115 µM), most hits filed as inhibitors. Luciferin 4-monooxygenase (Photinus pyralis), P08659; further: nearly all actives have a fitted effect of over 65% in size
# Target sequence (P08659 whole entry, looked up): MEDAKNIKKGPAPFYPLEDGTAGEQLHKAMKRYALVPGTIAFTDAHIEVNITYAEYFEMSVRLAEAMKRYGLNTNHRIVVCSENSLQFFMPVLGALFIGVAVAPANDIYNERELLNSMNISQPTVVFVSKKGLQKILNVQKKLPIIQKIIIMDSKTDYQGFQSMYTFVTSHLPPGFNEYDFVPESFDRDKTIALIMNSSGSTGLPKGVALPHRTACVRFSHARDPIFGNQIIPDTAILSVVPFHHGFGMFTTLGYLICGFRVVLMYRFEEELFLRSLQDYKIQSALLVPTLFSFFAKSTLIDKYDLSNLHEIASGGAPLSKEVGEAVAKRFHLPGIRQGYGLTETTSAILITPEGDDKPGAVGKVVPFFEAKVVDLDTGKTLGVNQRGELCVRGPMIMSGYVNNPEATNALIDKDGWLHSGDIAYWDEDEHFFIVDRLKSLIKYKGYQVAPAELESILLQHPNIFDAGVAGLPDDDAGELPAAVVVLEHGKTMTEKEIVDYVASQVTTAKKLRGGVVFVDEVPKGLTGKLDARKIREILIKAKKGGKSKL
#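 Purified P. pyralis luciferase (10nM final) in 50mM Tris acetate pH 7.5, 10mM Mg acetate, 0.01% Tween-20, 0.05% BSA with 10uM D-luciferin and 10uM ATP. Compounds titrated qHTS. Luminescence imaged on CCD.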
# NIH3T3 tox = Cytotoxic Profiling in NIH 3T3 Cell Line of Diverse Libraries Using Quantitative High-Throughput Screening. AID 1345082, 2018. 4.3% of 94,000 active. Potency, µM (top dose mostly 96.7 µM), without a hit: top-dose activity change, negative = cytotoxicity, actives largely listed as inhibitors. NIH 3T3 viability, CellTiter-Glo ATP luminescence, 48-72 h; further: nearly all actives have a fitted effect of over 55% in size
#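 Mouse fibroblast NIH 3T3 cells, 400 per well, received compound via pintool and were incubated for 48 or 72 hr prior to CellTiter-Glo ATP luminescence measurement.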
# HEK cytotox = Cytotoxic Profiling in HEK 293 Cell Line of Diverse Libraries Using Quantitative High-Throughput Screening | HEK 293 viability, ATP luminescence (CellTiter-Glo), 48-72 h | Potency, µM (highest dose often 115 µM), without a hit: top-dose activity change, negative = cytotoxicity, usual class: inhibitors | 6.6% of 94,000 active | AID 1345083, 2018; further: nearly all actives have a fitted effect of over 60% in size
#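 HEK 293 cells seeded at 250 cells/well were exposed to compound for 48 or 72 hr at 37 degree Celsius. Viability taken as ATP content by CellTiter-Glo luminescence.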
# GPT2 inhibitor = Primary qHTS assay for inhibitors of Glutamate pyruvate transaminase 2 (GPT2) | Alanine aminotransferase 2 (Homo sapiens), Q8TD30 | 0.25% of 100,000 active | Recombinant GPT2, coupled pyruvate oxidase/HRP Amplex Red fluorescence | AID 1671188, 2021 | Potency, µM (top dose mostly 57.7 µM), without a hit: at the top dose activity change, negative = inhibition, actives largely listed as inhibitors; further: nearly all actives have a fitted effect of over 60% in size
#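 Fluorescence read-out: pyruvate from GPT2 turnover coupled to pyruvate oxidase, HRP and Amplex Red (0.2mM ThPP, 0.2U/mL PO and HRP, 50uM Amplex final). Substrates 250uM a-KG, 2mM L-alanine; enzyme 10ng/uL; 30 min RT.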
# * hit, by the source's call; i = inactive; ? = inconclusive; nt = not tested or not shown; [ ] = another dose, or the depositor's remark. In the library only some 10% were active in any assay of this set; here they are far more common. Unless noted, the call rests on the fitted dose curve; in most records, active means well fitted curve in the direction sought with a large enough effect; inconclusive means small, poorly fitted or top-dose-only effect, or another doubt; inactive means no such curve, though single readings can be large; an effect the other way counts as inactive or inconclusive. On the % scale 0 is the no-effect control and ±100 the full control effect; potency means the concentration at half of the fitted maximal effect.
SMILES,NPR1 antag,FLuc inh,NIH3T3 tox,HEK cytotox,GPT2 inhibitor
CCOC(=O)c1ccc(NC(=O)Cn2ccn3nc4c(c3c2=O)CCCCC4)cc1,-3.9%,i,?,44.7µM*,i
Cc1ccc(CNC(=O)C2CCN(C(=O)N3CC4CC(C3)[C@H]3CCCC(=O)N3C4)CC2)o1 (stereo not given in full),6.1%,i,-9.7%,-3.8%,-6.2%
O=C(NC1CCCN(CCn2nc3n(c2=O)CCCC3)C1)c1ccc2c(c1)OCO2 (stereo not given),nt,nt,-22.0%,-11.7%,nt
COc1cccc(C(O)c2nc(C(=O)Nc3nc(C)cs3)c(C)o2)c1 (stereo not given),17.8µM*,?,?,?,-6.0%[88.5 µM]
CC1=C[C@@H](CN2CCN(C)CC2)[C@H](C(C)C)C[C@H]1Cc1nnc(-c2ccccc2F)o1,0.9%[70.6 µM],i,?,44.7µM*,-3.3%[88.5 µM]
CN(CC1CCOC1)S(=O)(=O)c1ccccc1Cl (stereo not given),5.0%,i,i,0.4%,i
CCc1nc2c(c(-c3ccc(OC)cc3)n1)CCN([S+](=O)([O-])c1ccccc1)CC2,nt,nt,?,1.1%,-3.3%
CCNC(=O)N1CC(Oc2cccc(-c3nc(-c4ccccc4)no3)c2)C1,3.6%,i,?,35.5µM*,2.7%
O=C(NCc1ccccc1)C1CC(=O)N(c2n[nH]c3cccc(F)c23)C1 (stereo not given),4.1%,i,i,2.5%,2.5%
COc1ccc(NC(=O)[C@@H]2C[C@@H](c3cccc(C(F)(F)F)c3)N(C)C2)cc1OC,-21.5%[70.6 µM],i,?,?,2.7%[88.5 µM]
COc1ccc(CNC(=O)c2cc(-c3ccc(C(F)(F)F)cc3)nc3c2cnn3C)cc1,nt,nt,?,-32.2%,nt
CC(=O)c1cccc(NC(=O)Cn2c(-c3ccc(F)cc3)nc(C)cc2=O)c1,-13.6%,i,-25.5%,44.7µM*,i
Cc1nn2c(c1-c1cccc3cn[nH]c13)N(C(=O)Cc1ccccc1)CCC2,-25.4%[70.6 µM],i,44.7µM*,-26.3%[172 µM],i
FC(F)(F)c1ccc(CN2CC[C@H](c3nc4ccc(C(F)(F)F)cc4[nH]3)C2)cc1,?,?,31.6µM*,35.5µM*,-22.4%[88.5 µM]
Cn1cnc2ccc(-c3ccncc3)nc2c1=O,3.2%[70.6 µM],i,79.4µM*,?,2.3%[88.5 µM]
O=C1Cc2c(-c3ccccc3Cl)n[nH]c2CN1CC1CCOCC1,-0.3%[70.6 µM],i,89.1µM*,-8.8%[172 µM],-1.7%[88.5 µM]
CCN1C(=O)CCN(C(=O)NCC(C)C)CC12CCOCC2,0.6%,i,-2.9%,4.2%,i
O=C(Nc1cccc(-c2ccc(N3CCOCC3)nn2)c1)Nc1ccccc1Cl,?,1.58µM*,?,?,0.9%
Cc1csc(NC(=O)c2ccc3c(c2)OCCN(CCC(F)(F)F)C3)n1,-9.2%[70.6 µM],?,?,79.4µM*,-23.1%[88.5 µM]
CCCN[C@H]1C[C@@H](Cc2cc(COc3ccccc3)on2)C1(C)C,-5.4%[70.6 µM],i,?,?,-3.2%[88.5 µM]
c1cncc(Nc2cc3c(cn2)CN(Cc2cccs2)CCN3)c1,2.4%[70.6 µM],?,?,?,-23.0%[88.5 µM]
COCC(=O)N1CCC2(CC1)CC(Cc1nc(-c3cccnc3)no1)CCO2 (stereo not given),3.7%,i,-6.2%,-1.2%,0.1%
CNC(=O)CCn1ncc2cc(OCc3ccccc3-c3cc(Cl)ccc3OC)ccc21,-11.2%,i,?,?,?
CCCCCC(=O)Nc1ccc([C@H]2OCC(=O)N(Cc3nccn3C)[C@@H]2CO)cc1,9.5%[70.6 µM],70.8µM*,-18.1%[174 µM],-14.9%[172 µM],-17.0%[88.5 µM]
O[C@H]1[C@@H]2CN(Cc3ccccc3)C[C@@H]2[C@@H]2O[C@H]1C[C@@H]2c1ccc(F)cc1,nt,nt,-19.5%,?,nt
SMILES,NPR1 antag,FLuc inh,NIH3T3 tox,HEK cytotox,GPT2 inhibitor
Cc1ccc(-c2noc([C@@H]3CCCN3C(=O)c3ccc(C(C)C)cc3)n2)cc1,3.7%,?,?,?,i
COc1ncccc1-c1cc2[nH]ccc2c(C(=O)NCc2c(C)cc(C)[nH]c2=O)n1,-0.4%[70.6 µM],i,50.1µM*,?,?
CC(C)(C)C(=O)N1CC[C@@H](CC(=O)O)[C@@H](CC2=NCCc3ccc(C(C)(C)C)cc32)C1,5.9%[70.6 µM],i,100µM*,-25.0%[172 µM],3.4%[88.5 µM]
CC1=C[C@@H](CNCCN2CCOCC2)[C@H](C(C)C)C[C@H]1Cc1nnc(-c2ccc(C)cc2)o1,-2.6%,i,35.5µM*,39.8µM*,i
CN(c1ccccc1)c1ccc2c(n1)CN(Cc1ccccc1)C(=O)CO2,?,50.1µM*,79.4µM*,89.1µM*,-11.4%[88.5 µM]
COc1ccc(CC(=O)Nc2ccc3ncnc(N4CCCCC4)c3c2)c(Cl)c1,-18.3%,i,?,?,i
COCCCNC(=O)c1c(C)noc1-c1cc(OC)cc(OC)c1,2.1%,i,-21.4%,-20.1%,i
COc1ccc(-c2cc(C(=O)NCC(C)C)c3c(C4CCCN4)nn(C)c3n2)cc1 (stereo not given),nt,nt,31.6µM*,?,3.6%
CC1(COc2cccnc2)COc2ccc(C(=O)NCCOc3ccccc3)cc2N1 (stereo not given),8.91µM*,?,?,?,1.4%[88.5 µM]
O=C(NC1CCN(c2cnn(Cc3ccccc3)c(=O)c2)CC1)C1CCOC1 (stereo not given),1.4%,i,-13.3%,i,-8.8%
O=C(c1nccc2ccccc12)N1CCC2(CC1)CC(Cc1nc(C3CC3)no1)CCO2 (stereo not given),-2.6%,i,?,?,-10.0%
COc1ccccc1-c1cnc2n[nH]c(-c3ccc4c(c3)OCO4)c2n1,?,i,35.5µM*,35.5µM*,?
CC(C)(C)c1cc(C[C@@H]2C[C@H](NS(C)(=O)=O)C2(C)C)no1,-2.3%[70.6 µM],i,-14.6%[174 µM],?,-9.1%[88.5 µM]
COc1ccc(NC(=O)c2cnc3n2CCN(Cc2ccccc2)CC3)cc1,-8.5%[70.6 µM],i,?,?,-6.6%[88.5 µM]
CC(=O)N1CC(C(=O)NC(C)c2ccccc2)CC(c2cccc(C)c2)C1 (stereo not given),-0.5%,i,-16.8%,-18.0%,i
COc1ccccc1Cn1c(=O)c(C(=O)N2CCN(C(=O)Nc3ccc(Cl)cc3)CC2)nc2cccnc21,nt,nt,?,?,0.5%
CCCCCN(CCC(=O)NCCC(C)C)C(=O)c1cc(C)oc1C,-23.0%,i,?,28.2µM*,?
CC1=C[C@@H](CNCCN(C)C)[C@H](C(C)C)C[C@H]1Cc1nnc(C)o1,-2.8%[70.6 µM],i,1.2%[174 µM],-2.0%[172 µM],-6.5%[88.5 µM]
Cc1ccc(CN2CC[C@H](c3nnc(-c4ccccc4)o3)C2)cc1,0.6%[70.6 µM],?,?,?,-1.0%[88.5 µM]
